The panel holds about 83,000 compounds, 20% with a hit somewhere; the sample as a whole holds those more often.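 The test compound was applied at a single concentration to cells in 96-well plates for 48 hours, and percent growth was recorded.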 Values without a mark were called inactive. Active and inactive are the calls of the source. How the source made its calls: active means growth percent below 10; inactive means the rest.

The test has as its system HL-60(TB) leukemia. The test is described as follows: NCI-60 one-dose screen, 48 h (100 = growth as untreated, 0 = no growth, -100 = all killed). The settings on record: 10 µM unless noted.
For `N/C(=N\C(N)=N\c1nc2ccccc2s1)c1cccc(Cl)c1`, the growth is 19.7%.
The value for `c1ccc2nc(Cn3cc[n+](Cc4ccc5ccccc5n4)c3)ccc2c1` was 8.58% (active).
`COC(=O)[C@]1(C)CCC[C@]2(C)[C@H]3C[C@H]4C(C(C)C)=C[C@]3(CC[C@H]21)[C@@H]1C(=O)CC[C@H](OCCC#N)[C@@H]14`: the growth was 113%.
For the compound `C=C1C(=O)O[C@H]2[C@H]1CC/C(COC(=O)NCc1ccc(Cn3c(=O)sn(CCCCC)c3=O)cc1)=C\CC[C@@]1(C)O[C@@H]21`, the growth is -40.4% (active).
With `Cn1ccnc1C(=O)/C=C/c1ccc(C(=O)Nc2c(F)c(F)c(F)c(F)c2F)cc1` the figure was -22.4% (active).
The value for `NS(=O)(=O)c1ccc(-n2ncc3c(NC4CCCCC4)ncnc32)cc1` was 70.7%; that for `c1ccc(CNc2ccc3nc(CCC4CCCCC4)[nH]c3c2)cc1` was 47%.
With `O=C(CO[N+](=O)[O-])Nc1ccc(C(=O)/C=C/c2ccc3c(c2)OCO3)cc1` the figure was 73.7%.
Consider `O=C1c2c(O)cc(O)cc2OC(c2ccc(O)c(O)c2)C1O` (configuration not stated), for which the growth was 110%.
With `O=C(c1ccc(F)c(F)c1Nc1ccc(I)cc1F)N1CC(O)([C@@H]2CCCCN2)C1` the figure was -18.9% (active); with `O=C(Nc1ncc(Cc2ccccc2)s1)c1ccc2c(c1)OCCCO2`, 11.8%.
In the case of `NC(=O)OCCn1cc(-c2nc(-c3c[nH]c4ncccc34)cs2)c2ccccc21`, the growth was 6.14% (active).
The value for `O=CNc1ccc2c(c1)Cc1cc([N+](=O)[O-])ccc1-2` was 17.7%.
With `N/C(=N\c1nc2ccccc2s1)NC(=O)Nc1ccccc1` the figure was 12.8%; with `Nc1cccc2cccc(O)c12`, 82.9%.
In the case of `O=C1C(Cl)=C(N=Nc2c(Cl)c(O)c3ccccc3c2O)C(=O)c2ccccc21`, the growth is 90.7%.
Turning to `O=C1c2cccnc2C(=O)c2c1c(C(=O)OCCCN1CCOCC1)c1ccccn21`, the growth was -3.63% (active).
In the case of `CCN(CCO)CCCOc1ccc2c(Nc3cc(CC(=O)Nc4cccc(F)c4)[nH]n3)ncnc2c1`, the growth was -2.32% (active).
Take `O=S(=O)(Nc1cc(Cl)ccc1Cl)c1ccc(-c2cnc(C3CC3)o2)cc1`: the growth is 0.302% (active).
With `COc1ccc(/C=C2\CN(C(=O)C(Cl)Cl)C/C(=C\c3ccc(OC)c(OC)c3)C2=O)cc1OC` the figure was -11.4% (active).
With `OC(CCC(O)(c1ccccc1)c1ccccc1)(c1ccccc1)c1ccccc1` the figure was -21.7% (active).
With `O=C(O)CSCc1nnc2n(Cc3ccccc3)c(=O)c3c4c(sc3n12)CCCC4` the figure was 94.9%; with `CC[C@H]1OC(=O)[C@H](C)[C@@H](O[C@H]2C[C@@](C)(OC)[C@@H](O)[C@H](C)O2)[C@H](C)[C@@H](O[C@@H]2O[C@H](C)C[C@H](N(C)C)[C@H]2O)[C@](C)(OC)C/C(C)=C2/O[C@@]1(C)C=C2C`, 41.4%.
For the compound `C=C1C(=O)O[C@H]2[C@H]1CC/C(COC(=O)C(C)c1ccc(CC(C)C)cc1)=C\CC[C@@]1(C)O[C@@H]21` (some centres not stated), the growth is -9.46% (active).
The value for `Cn1cc(C(=O)c2nc(-c3c[nH]c4ccc(Br)cc34)no2)c2cc(Br)ccc21` was 82.9%; that for `COc1cc2nc(N3CCCC3)nc(Nc3ccccc3)c2cc1OC` was -53.9% (active).
The value for `CO[C@H]1/C=C(/C)CCC[C@H](C)[C@H](O)[C@@H](C)C(=O)C(C)(C)[C@@H](O)CC(=O)O[C@@H]1/C(C)=C/c1csc(C)n1` was 24.3%; that for `O=C(O)/C=C\C(=O)Nc1cccc2ccccc12` was 56.7%; that for `Cc1cc(N2CCCCC2)nc(N2CCN(CC(=O)Nc3ccc4c(ccn4Cc4ccccc4)c3)CC2)n1` was 42.8%.
With `CCN(CC)C(=S)SCCO` the figure was 102%.
In the case of `CCCCCCCCCCNC(=O)CCl`, the growth is 95.8%.
For the compound `CCOC(=O)c1sc(Nc2ncccn2)nc1-c1ccccn1`, the growth is 109%.
Consider `COc1cc(N2C(=O)C=CC2=O)ccc1N1C(=O)C=CC1=O`, for which the growth is 82.9%.
With `COc1cc(/C=C/C(=O)c2ccc(NC(=O)CN3CCN(c4cc5c(cc4F)c(=O)c(C(=O)O)cn5C4CC4)CC3)cc2)cc(OC)c1OC` the figure was -33.7% (active); with `COc1ccc(-c2nc(Nc3cc(C)[nH]n3)c3ccccc3n2)cc1`, 41.4%; with `CNCC[C@H](Oc1cccc2ccccc12)c1cccs1`, 85.5%.
The value for `CN(CCC#N)c1ccc(/C=C(\C#N)c2cccc(C(F)(F)F)c2)cc1` was 69.5%.
